# Rab9 prom act: qHTS Assay for Rab9 Promoter Activators. Potency, µM (doses to about 9.22 µM), without a hit: at the highest dose activation, negative = inhibition, most hits filed as activators. 2.8% of 320,000 active. Huh7 Rab9 promoter-luciferase reporter, luminescence, 24 h; note: % of control where 0% means no effect; nearly all actives have a fitted effect of over 60% in size
#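 Steps: seed 1500 Huh7 Rab9-luc cells per well, rest 2 h at 37 °C; add compound in DMSO; incubate 24 h; add luciferase reagent, 10 min ambient; read luminescence.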
# NPC1 prom act: qHTS Assay for NPC1 Promoter Activators; Huh7 NPC1 promoter luciferase reporter, 24 h; Potency, µM (highest dose often 9.22 µM), for inactives: top-dose activation, hits mostly activators; 2.4% of 320,000 active; AID 485313, 2010; note: % of control where 0% means no effect; nearly all actives have a fitted effect of over 60% in size
#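 Huh7 reporter cells (NPC1 promoter driving luciferase) are dosed with compound for 24 h at 37 °C, 5% CO2; luciferase detection reagent is then added and luminescence measured after 10 min at ambient temperature.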
# SMN2 splice up: qHTS Assay for Enhancers of SMN2 Splice Variant Expression | HEK293 SMN2-luciferase splicing reporter, luminescence, 30-36 h | Potency, µM (top dose mostly 46.1 µM), without a hit: at the highest dose activity change, positive = activation, usual class: activators | 2.8% of 210,000 active | AID 1458, 2008; note: % of control where 0% means no effect; nearly all actives have a fitted effect of over 55% in size
#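 HEK293 cells carry an SMN2 […]–luciferase reporter in which exon 7 inclusion puts luciferase in frame. Cells were plated 10-12 h before compound addition, then incubated 30-36 h at 37C. ONE-Glo luminescence was read; sodium butyrate at 4.5 mM final served as control.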
# FLuc counter: qHTS profiling assay for firefly luciferase inhibitor/activator using purifed enzyme and Km concentrations of substrates (counterscreen for miR-21 project); Luciferin 4-monooxygenase (Photinus pyralis), P08659; purified FLuc, Km substrates, luminescence inhibition; Potency, µM (highest dose often 57.5 µM), for the others: at the highest dose activity change, negative = inhibition, hits mostly inhibitors; 6.9% of 360,000 active;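 note: plate controls were vehicle for no effect and reference inhibitor for full effect; nearly all actives have a fitted effect of over 55% in size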
# Target sequence (P08659 whole entry, looked up): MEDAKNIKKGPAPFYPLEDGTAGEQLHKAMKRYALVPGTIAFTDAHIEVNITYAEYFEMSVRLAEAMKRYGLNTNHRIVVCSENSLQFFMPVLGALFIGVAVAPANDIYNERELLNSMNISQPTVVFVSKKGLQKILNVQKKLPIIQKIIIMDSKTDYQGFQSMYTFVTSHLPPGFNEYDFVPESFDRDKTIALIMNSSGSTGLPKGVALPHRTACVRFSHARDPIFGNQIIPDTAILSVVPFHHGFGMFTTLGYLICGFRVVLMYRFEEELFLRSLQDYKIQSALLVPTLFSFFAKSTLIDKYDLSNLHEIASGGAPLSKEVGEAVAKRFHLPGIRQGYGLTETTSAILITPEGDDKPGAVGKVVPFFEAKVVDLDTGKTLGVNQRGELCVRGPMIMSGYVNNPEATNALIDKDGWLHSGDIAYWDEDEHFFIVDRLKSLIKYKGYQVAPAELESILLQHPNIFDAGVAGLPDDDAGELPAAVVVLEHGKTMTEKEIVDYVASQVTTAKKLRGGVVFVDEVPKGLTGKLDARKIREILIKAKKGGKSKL
#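 Purified P. pyralis luciferase (10nM final) with 10uM D-luciferin and 10uM ATP (Km levels) in 50mM Tris acetate pH 7.5, 10mM Mg acetate, 0.01% Tween-20, 0.05% BSA; qHTS 6-point titration, ~60 µM downward; luminescence read.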
# ELG1 genotoxic: qHTS screen for small molecules that induce genotoxicity in human embryonic kidney (HEK293T) cells expressing luciferase-tagged ELG1 | Potency, µM (highest dose often 46 µM), for the others: top-dose activity change, positive = activation, most hits filed as activators | HEK293T ELG1-luciferase reporter, luminescence, 16 h | AID 504466, 2011 | 1.3% of 330,000 active; note: % of control where 0% means no effect; nearly all actives have a fitted effect of over 60% in size
#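 After overnight (16 hr) compound treatment at 37 °C, ELG1-luciferase HEK293T cells were lysed with ONE-Glo; luminescence quantified 30 min later at room temperature.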
# An asterisk follows results filed as active; ? = inconclusive; . = no result given; [ ] = dose if it differs, or a comment. Compounds with a hit are over-represented: about 7.4% of the library has one in this group of screens. Calls come from the whole dose curve; as a rule, active = well fitted curve in the direction sought with a large enough effect; inconclusive = small, poorly fitted or top-dose-only effect, or another doubt; inactive = no such curve, though single readings can be large; an effect the other way counts as inactive or inconclusive. Potency is the fitted concentration of half-maximal effect.
SMILES,Rab9 prom act,NPC1 prom act,SMN2 splice up,FLuc counter,ELG1 genotoxic
Cn1c(=O)cc(OCCCC(=O)Nc2ccccn2)c2ccccc21,-7%,-5%,21%,2%,21µM*
COc1ccc([N+](=O)[O-])cc1NC(=O)c1cn(-c2ccc(Cl)cc2)c(=O)c2ccccc12,-16%,3%,-39%,9%,-4%
CCOC(=O)c1cccc(NC(=O)CC2C(=O)N(c3ccc(OC)cc3)C(=O)N2C2CCCC2)c1 (centres undefined),.,.,.,-12%,.
CCOC(=O)c1c(C)[nH]c(C(=O)COC(=O)c2ccccc2NC(=O)c2ccco2)c1C,-1%,-4%,-10%,-18%,2%
CC(C)NC(=S)N/N=C/c1ccc(N2CCOCC2)cc1,0%,12%,14%,-2%,8%
CC(C)NC(=O)CN1C(=O)c2cccnc2Sc2ccccc21,.,.,.,-10%,.
O=C(CSc1nnc(-c2ccco2)o1)c1ccccc1,?,?,6%,?,8%
CCc1ccc(CN(C)C(=O)c2cc(COc3ccc(OC)cc3Cl)on2)nc1,?,3.2µM*,.,15µM*,?
CSc1nnc2c(n1)OC(C)=Nc1ccccc1-2,-3%,1%,6%,3%,0%
O=C(Cn1cc(S(=O)(=O)Cc2cccc([N+](=O)[O-])c2)c2ccccc21)N1CCOCC1,5%,-1%,.,4%,0%
CC(=O)Nc1cccc(NC(=O)c2ccc(COc3ccccc3)cc2)c1,2.8µM*,2.8µM*,.,2.1µM*,15µM*
COc1ccc(/C=C2\SC(=S)N(CC(=O)OCC(=O)Nc3ccc([N+](=O)[O-])cc3OC)C2=O)cc1,13%,5%,5%,24µM*,3%
CC(=C/c1ccco1)/C=N/N1CCN(c2ccccc2)CC1,1.8µM*,2.5µM*,?,2.7µM*,?
CCN(CC)C(=O)c1sc(NC(=O)c2ccc(C)c([N+](=O)[O-])c2)c(C#N)c1C,-4%,1%,-23%,?,-12%
Cc1ccc(C2=NNC(C(O)C(O)C(O)C(O)CO)S2)cc1 (centres undefined),12%,2%,-29%,21µM*,?
Cc1ccc(NC(=O)/C=C/c2cccs2)c([N+](=O)[O-])c1,3.2µM*,3.2µM*,?,1.5µM*,?
CCSc1nnc(NC(=O)c2csc3c2CCC(C)C3)s1 (centres undefined),-2%,-2%,5%,-2%,4%
CCN(CC)C(=O)c1cc2c(=O)n3ccccc3nc2s1,29%,24%,?,?,16µM*
COC(=O)c1ccc(N2C(=O)CC(N3CCOCC3)C2=O)cc1 (centres undefined),-3%,-1%,4%,3%,0%
CS(=O)(=O)C1=NSC2=NC(=O)/C(=C\c3ccc(OC(=O)c4ccco4)c(Br)c3)C(=N)N21,2%,-1%,.,13µM*,3%
COc1ccc(Cn2c(O)c(C=Nc3ccc(OC)cc3)c3ccccc3c2=O)cc1,-1%,-8%,22%,-2%,1%
CCCOc1ccccc1NC(=O)Nc1ccccc1Cl,2.8µM*,3.5µM*,-6%,0%,-6%
CCn1c(SCC#N)nc2c(c1=O)C1(CCCC1)Cc1ccccc1-2,5%,-7%,2%,5%,-5%
Cc1cccc(N2CCN(C(=O)c3cc4c(=O)n(C)c5ccccc5c4s3)CC2)c1C,.,.,-11%,3%,.
COc1ccc(NC(=O)NC2CCCCCCC2)c(OC)c1,17%,1%,.,?,13%
SMILES,Rab9 prom act,NPC1 prom act,SMN2 splice up,FLuc counter,ELG1 genotoxic
CCOC(=O)C1CCCN(C(=O)c2cc(Nc3ccc(OC)c(OC)c3)nc3ccccc23)C1 (centres undefined),5%,-1%,0%,11µM*,-6%
O=C(CN(C(=O)c1csnn1)c1cccc2c1CCCC2)NCc1ccccc1,4%,-3%,.,2%,-6%
CN(C)/C=N/S(=O)(=O)c1cccn1-c1ncc(C(F)(F)F)cc1Cl,-10%,-6%,12%,-1%,16%
O=C(CSc1nnc(C2CC2)n1-c1ccccc1)N1CCCC1,.,.,.,.,-1%
C(=N\Nc1ncnc2ccccc12)/c1ccccc1,2.8µM*,29%,16µM*,3µM*,?
Oc1c(Br)cc(/C=N/Nc2nncc3ccccc23)cc1Br,29%,?,.,9.5µM*,12%
Cc1ccc(-n2sc3ccccc3c2=O)cc1S(=O)(=O)N1CCCCC1,8%,1%,-17%,19µM*,-8%
Cc1ccc2c(c1)/C(=N/O)CCS2,-3%,0%,-13%,-1%,-1%
Cc1ccc(C(=O)Sc2cccccc2=O)cc1,-52%,-39%,.,3µM*,6.5µM*
CCc1ccc(-c2cn3nc(CC)sc3n2)cc1,.,.,27%,0.6µM*,.
Fc1ccc(-n2[nH]nnc2=S)cc1N1CCCC1,15%,16%,1%,24µM*,13%
COc1cc(/C=N/NC(=O)c2ccncc2)ccc1O,2%,2%,.,-7%,2%
COC(OC)c1ccnc(-c2ccc(OC(=O)c3cccs3)cc2)n1,13%,2%,18%,21µM*,0%
CCCn1c(C)cs/c1=N\C(=S)Nc1ccccc1,3%,9%,1%,3%,2%
O=C(Nc1cnc2sccn2c1=O)c1ccccc1Cl,?,1.6µM*,23%,15µM*,18µM*
Cc1csc2c(N3CCC(C(=O)O)CC3)ncnc12,18%,2%,.,17µM*,8%
CCOC(=O)c1c(C)[nH]c(C)c1C(=O)COC(=O)Cc1ccc(OC)c(OC)c1,.,.,.,.,1%
O=C(Nc1ccc(Cl)cc1Cl)c1csc(-c2cccnc2)n1,?,2.8µM*,.,?,13%
CC1=N/C(=C/c2cccnc2)C(=O)O1,-4%,-9%,-18%,2%,-3%
CCn1cc(/C=N/NC(=O)c2ccc3c(c2)OCO3)cn1,11%,0%,7%,?,2%
Cc1cc(C)cc(N2C(=O)CSC23C(=O)N(CC(=O)NCCc2ccccc2)c2ccccc23)c1 (centres undefined),.,.,.,-8%,.
CCCCOC(=O)c1cccc(NC(=O)c2cc3ccccc3o2)c1,.,.,3.5µM*,8.5µM*,.
N#CCCN=C(NS(=O)(=O)c1ccccc1)c1ccccc1,-5%,-1%,.,-1%,12%
O=C1OC(=O)c2ccccc21,.,.,-1%,.,.
CS(=O)(=O)N(CC(=O)NCCSCc1ccccc1)c1ccccc1F,-4%,2%,.,-1%,-5%
COc1cccc(C2=CC(c3ccc(OC)c(OC)c3OC)n3nnnc3N2)c1 (centres undefined),16%,10%,.,-13%,22%

# Screens from PubChem.
